In the supplement of paper PMC10600219:
Structures can show the parent of a compound that is named as a salt. Over roughly 2,800 compounds, “cell viability relative to vehicle” has its median near 1.1; the lowest 2% begin near 0.19. The full list was thinned out, with the lowest values kept by preference.

system: NCI-H2228 parental; test: cell viability relative to vehicle (fraction of vehicle); NCI-H2228 is an ALK-positive lung cancer line and DTP means drug-tolerant persister; higher = less growth inhibition; conditions: 100 nM; treatment time 6 days
In short: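 Each value is viability relative to vehicle-treated cells, measured as ATP with the CellTiter-Glo 3D Cell Viability Assay. Parental NCI-H2228 cells and drug-tolerant persisters (1000 nM targeted drug, 13 days) in 384-well plates received the 3114-agent TargetMol anti-cancer compound library at 100 nM, or DMSO, and were read 6 days later.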

Structure (SMILES)	cell viability
FC(F)(F)c1ccccc1-c1nc(NCc2cccs2)c2ccccc2n1	1.04
CC(CCc1ccccn1)(CCc1ccccn1)C(=O)c1ccccc1 [JAK2 Inhibitor V]	1.08
COc1cc2ncnc(Nc3ccc(Oc4ccccc4)cc3C)c2cc1OC	0.96
CCc1ccc(-c2nc(CSCC(=O)NCCc3ccccc3)c(C)o2)cc1	1.1
COc1cc(N(C)C)cc(CN(C)CCc2ccc([N+](=O)[O-])cc2)c1O [CDC25 Phosphatase Inhibitor I]	1.05
O=C(O[C@@H]1Cc2c(O)cc(O)cc2O[C@H]1c1cc(O)c(O)c(O)c1)c1cc(O)c(O)c(O)c1 [(-)-Gallocatechin gallate]	1.07
O=C1NCCSc2c1sc1ccc(O)cc21	1.05
Cc1csc(-c2nnc(Nc3ccc(Oc4ncccc4-c4ccnc(N)n4)cc3)c3ccccc23)c1	0.143
C[C@@H]1CCCCCCCCCCCCC(=O)C1 [Muscone]	1.13
CC(=O)NC(Cc1ccccc1)C(=O)O (stereo not drawn) [Afalanine]	1.04
CC(NC(=O)C(Cc1ccccc1)NC(=O)OCc1ccccc1)C(=O)CF (stereo not drawn)	1.1
COC[C@H](NC(=O)c1cnc(C)s1)C(=O)N[C@@H](COC)C(=O)N[C@@H](Cc1ccccc1)C(=O)[C@@]1(C)CO1 [Oprozomib]	0.176
Cn1c(=O)c(Oc2ccc(F)cc2F)cc2cnc(NC(CCO)CCO)nc21 [Pamapimod]	1.05
C[C@@H]1CC[C@@]2(NC1)O[C@H]1C[C@H]3[C@@H]4CC=C5C[C@@H](O[C@@H]6O[C@H](CO)[C@H](O)[C@H](O[C@@H]7O[C@H](CO)[C@@H](O)[C@H](O)[C@H]7O)[C@H]6O[C@@H]6O[C@@H](C)[C@H](O)[C@@H](O)[C@H]6O)CC[C@]5(C)[C@H]4CC[C@]3(C)[C@H]1[C@@H]2C [Solasonine]	1.1
Cn1cc(-c2cc3c(N4CCN(c5ncc([C@@](C)(N)c6ccc(F)cc6)cn5)CC4)ncnn3c2)cn1 [Avapritinib]	0.846
CC(C)C[C@H](NC(=O)CNC(=O)c1cc(Cl)ccc1Cl)B1OC(=O)C(CC(=O)O)(CC(=O)O)O1	0.106
CCCC(C)NC(=O)c1ccc(Cl)c(Cl)c1 (stereo not drawn)	1.06
C[C@H](NC(=O)CNC(=O)c1cccc(Cl)c1)c1ccccc1	1.09
CC(C)C[C@H](NC(=O)CNC(=O)c1cc(Cl)ccc1Cl)B(O)O [Ixazomib]	0.121
CCNC(=O)Nc1ccc(-c2nc(N3CCOC[C@@H]3C)c3c(n2)C(C)(C)S(=O)(=O)C3)cc1	0.547
CCn1nc(C2CCN(C(=O)CCO)CC2)nc1-c1cnc(N)c(-c2nnc(C(C)(C)C)o2)n1	1.04
COc1cc(OCc2cccc(-c3ccccc3)c2C)cc(OC)c1CN1CCCC[C@H]1C(=O)O [PD-1/PD-L1 inhibitor 1]	1.09
Nc1n[nH]c2cc(-c3ccc(=O)n(Cc4cccc(Cl)c4)c3)ccc12	1
Cc1cc(-n2cccc2)c(S(C)(=O)=O)cc1C(=O)N=C(N)N [Eniporide]	1.24
Nc1nccc(Oc2ccc3c(C(=O)Nc4cccc(C(F)(F)F)c4)cccc3c2)n1	1.15
C=C1CCC[C@]2(C)C[C@]3(O)OC(=O)C(C)=C3C[C@@H]12 [Atractylenolide III]	1.1

Structure (SMILES)	cell viability
COc1nccnc1NS(=O)(=O)c1ccc(NC(=O)/C=C/c2ccc([N+](=O)[O-])s2)cc1 [Necrosulfonamide]	1.13
O=C(COCC(=O)N1CCN(C(c2ccccc2)c2ccccc2)CC1)Nc1ccc(Cl)cc1C(=O)O [TM5275 sodium]	0.996
NCCC(=O)O [beta-Alanine]	1.24
CC(C)S(=O)(=O)c1ccc2nccc(Nc3ccc4scnc4c3)c2c1	1.08
Nc1nc2[nH]cc(CCc3ccc(C(=O)N[C@@H](CCC(=O)O)C(=O)O)cc3)c2c(=O)[nH]1 [Pemetrexed Disodium Hydrate]	0.187
Nc1nc(=O)c2c([nH]1)NC[C@H](CNc1ccc(C(=O)N[C@@H](CCC(=O)O)C(=O)O)cc1)N2C=O [Calcium Levofolinate]	1.15
Cc1ccc2nc(N)[nH]c(=O)c2c1Sc1ccncc1 [Nolatrexed]	1.04
COc1c2c(cc3c1-c1c(cc4c(c1OC)OCO4)C[C@H](C)[C@H](C)C3)OCO2 [Schisandrin C]	0.951
N#CC(=Cc1cc(Cl)cc(Cl)c1)c1cccnc1	1.14
CCN(CC)CCOc1ccc(Nc2nc(-c3ccccc3NC(=O)CCN3CCN(C)CC3)nc3ccccc23)cc1	1.15
CC(C)Oc1ccc(C(=O)N[C@H](CNC(=O)CN(C)C)Cc2ccc(-c3cn4cccc([C@H](C)O)c4n3)cc2)cc1Cl	0.15
COc1ccc(-c2cc(=O)c3c(O)cc(O[C@@H]4O[C@H](CO[C@@H]5O[C@@H](C)[C@H](O)[C@@H](O)[C@H]5O)[C@@H](O)[C@H](O)[C@H]4O)cc3o2)cc1 [Linarin]	1.02
NC(=O)c1[nH]cnc1N [4-Amino-5-imidazolecarboxamide]	1.23
CCn1cc(-c2cccc(C(F)(F)F)c2)c2sc(C(=N)NC3CCS(=O)(=O)CC3)cc2c1=O	1.1
CC(C)C[C@H](NC(=O)[C@H](CCc1ccccc1)NC(=O)CN1CCOCC1)C(=O)N[C@@H](Cc1ccccc1)C(=O)N[C@@H](CC(C)C)C(=O)[C@@]1(C)CO1 [Carfilzomib]	0.0349
CC(C)c1nc(CN(C)C(=O)N[C@@H](CCN2CCOCC2)C(=O)N[C@H](CC[C@H](Cc2ccccc2)NC(=O)OCc2cncs2)Cc2ccccc2)cs1 [Cobicistat]	1.14
COc1ccc(C[C@H](NC(=O)[C@H](C)NC(=O)CN2CCOCC2)C(=O)N[C@@H](Cc2ccccc2)C(=O)C2(C)CO2)cc1 (stereo in doubt)	0.878
CC(=O)OC(CC(C)C1=C2C[C@H](O)C3[C@@]4(C)CCC(=O)C(C)(C)C4CC[C@]3(C)[C@@]2(C)CC1)C1OC1(C)C (stereo partly drawn) [Alisol B 23-acetate]	0.99
CC(C)C[C@H](NC(=O)[C@@H](NC(=O)c1cccc(-c2ccccc2)n1)[C@@H](C)O)B(O)O [Delanzomib]	0.096
CNC(=O)[C@H](Cc1ccccc1)NC(=O)[C@H](CC(C)C)[C@H](CSc1cccs1)C(=O)NO [Batimastat]	1.08
CC(C)C[C@H](NC(=O)[C@H](Cc1ccccc1)NC(=O)c1cnccn1)B(O)O [Bortezomib]	0.067
CC(C)C[C@H](NC(=O)[C@@H](O)[C@H](N)Cc1ccccc1)C(=O)O [Bestatin hydrochloride]	1.16
CC(C)C[C@H](NC(=O)[C@@H](O)[C@H](N)Cc1ccccc1)C(=O)O [Ubenimex]	1.08
CCCOc1ccc(/C=C2\SC(=O)NC2=O)cc1	1.11
CCn1c(=Cc2cccc[n+]2CC)sc(=C2Sc3ccccc3N2C)c1=O	1.04
COc1ccc(/C=C/c2cc(O)cc(O[C@@H]3O[C@H](CO)[C@@H](O)[C@H](O)[C@H]3O)c2)cc1O [Rhaponiticin]	1.11

Structure (SMILES)	cell viability
CC(C)=CCC[C@](C)(O[C@@H]1O[C@H](CO)[C@@H](O)[C@H](O)[C@H]1O)[C@H]1CC[C@]2(C)[C@@H]1[C@H](O)C[C@@H]1[C@@]3(C)CC[C@H](O)C(C)(C)[C@@H]3[C@@H](O)C[C@]12C [Ginsenoside F1]	1.1
C=C1CC[C@@H]2[C@](C)(CO[C@@H]3O[C@H](CO)[C@@H](O)[C@H](O)[C@H]3O)CCC[C@@]2(C)[C@@H]1CCC1=CCOC1=O [Neoandrographolide]	1.08
O=C1N[C@@H](Cc2c[nH]c3ccccc23)C(=O)N2CCC[C@@H]12 [Brevianamide F]	1.05
Nc1nc(O)c2[nH]nnc2n1 [8-Azaguanine]	0.571
CCc1cnn2c(NCc3ccc[n+]([O-])c3)cc(N3CCCC[C@H]3CCO)nc12 [Dinaciclib]	0.118
COc1ccc(CNc2nc(N3CCC[C@H]3CO)ncc2C(=O)NCc2ncccn2)cc1Cl [Avanafil]	0.966
O=C1C[C@@H](c2ccc(O)c(O)c2)Oc2cc(O)cc(O)c21 [Eriodictyol]	1.04
COc1cccc(OCCCN)c1-c1cc(Nc2cnc(C#N)cn2)n[nH]1 [Prexasertib dihydrochloride]	0.169
N#Cc1cnc(Nc2cc(NC[C@H]3CNCCO3)c(C(F)(F)F)cn2)cn1	1.07
Cc1cc(O)c(C(=O)CCC(C)C)c(=O)o1 [Pogostone]	1.04
O=C(NCc1ccc(S(=O)(=O)c2cc(F)cc(F)c2)cc1)c1ccc2nccn2c1	0.117
Cc1ccc(S(=O)(=O)Cc2nc(-c3ccc(C(=O)NCc4cccnc4)cc3)oc2C)cc1	0.875
O=S(=O)(c1ccc(Cl)cc1)N1CCN(c2ccnc3cc(Cl)ccc23)CC1	1.08
CCCCCCCCCCCCCCOc1ccc(C(=O)O)o1	1.05
O=C(NCCN1CCOCC1)Nc1ccc(C(=O)/C=C/c2cccc(N3CCOCC3)n2)cc1	1.09
CC(=O)c1cnc2ccc(-c3cc(Cl)c(O)c(Cl)c3)nc2c1N[C@H]1CC[C@H](CN(C)C)CC1	0.657
O=C(NCCCNc1nc(Nc2cccc(CN3CCOCC3)c2)ncc1C1CC1)C1CCC1	0.937
Nc1ccn([C@@H]2O[C@H](CO)[C@@H](O)[C@H]2O)c(=O)n1 [Cytidine]	0.915
Nc1ccn([C@@H]2CS[C@H](CO)O2)c(=O)n1 [Lamivudine]	1.21
C[C@H](NP(=O)(OC[C@H]1O[C@@H](n2ccc(N)nc2=O)C(F)(F)[C@@H]1O)Oc1ccccc1)C(=O)OCc1ccccc1 (stereo partly drawn) [Acelarin]	0.135
Nc1ccn([C@@H]2O[C@H](CO)[C@@H](O)C2(F)F)c(=O)n1 [Gemcitabine HCl]	0.121
Nc1ccn([C@H]2C[C@H](O)[C@@H](CO)O2)c(=O)n1 [2'-Deoxycytidine monohydrate]	1.07
CCCC(CCC)C(=O)Nc1ccn([C@@H]2O[C@H](CO)[C@@H](O)C2(F)F)c(=O)n1	1.12
CC(=O)Nc1ccn([C@@H]2O[C@H](CO)[C@@H](O)[C@H]2O)c(=O)n1 [N4-Acetylcytidine]	1.06
Nc1ccn([C@@H]2O[C@H](CO)[C@@H](O)[C@@H]2O)c(=O)n1 [Cytarabine]	0.12
Nc1ccn([C@@H]2O[C@H](CO)[C@@H](O)C2(F)F)c(=O)n1 [Gemcitabine]	0.0956
